# Experimental data from PubChem BioAssay.
# The source made the active and inactive calls. Unless noted, no rule for the calls is given here.
# What was measured:
# [1] = HepG2 liver cancer cell viability effects, profiling panel, resazurin fluorescence, 24 h, PK04 Diversity Set (AID 1172); conditions: higher = more signal; also: test concentration not given here
# [2] = basal S. cerevisiae growth modulation, no modifier, primary screen, OD600, strain BY4716, 24 h, basal condition (AID 1173); conditions: OD600, 24 h, higher = more signal, called active from +8 up or from −8 down
# [3] = MM1S myeloma cell viability, profiling panel, resazurin fluorescence, basal, 24 h, PK04 Diversity Set (AID 1174); conditions: higher = more signal, called active from +8 up or from −8 down;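 also: MM1S multiple myeloma cell line; test concentration not given here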
# [4] = target: Dihydroorotate dehydrogenase (quinone), mitochondrial (Plasmodium falciparum (isolate 3D7)) (UniProt Q08210); experiment: PfDHODH enzyme inhibitors, primary screen, biochemical, C-terminal His tag, absorbance 600 nm (AID 1175); conditions: DCIP absorbance 600 nm, higher = more signal, called active from +8 up or from −8 down;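 also: recombinant parasite enzyme with a five histidine tag at its C terminus; test concentration not given here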
# Chain of Dihydroorotate dehydrogenase (quinone), mitochondrial (Plasmodium falciparum (isolate 3D7)) (Q08210 whole entry, looked up): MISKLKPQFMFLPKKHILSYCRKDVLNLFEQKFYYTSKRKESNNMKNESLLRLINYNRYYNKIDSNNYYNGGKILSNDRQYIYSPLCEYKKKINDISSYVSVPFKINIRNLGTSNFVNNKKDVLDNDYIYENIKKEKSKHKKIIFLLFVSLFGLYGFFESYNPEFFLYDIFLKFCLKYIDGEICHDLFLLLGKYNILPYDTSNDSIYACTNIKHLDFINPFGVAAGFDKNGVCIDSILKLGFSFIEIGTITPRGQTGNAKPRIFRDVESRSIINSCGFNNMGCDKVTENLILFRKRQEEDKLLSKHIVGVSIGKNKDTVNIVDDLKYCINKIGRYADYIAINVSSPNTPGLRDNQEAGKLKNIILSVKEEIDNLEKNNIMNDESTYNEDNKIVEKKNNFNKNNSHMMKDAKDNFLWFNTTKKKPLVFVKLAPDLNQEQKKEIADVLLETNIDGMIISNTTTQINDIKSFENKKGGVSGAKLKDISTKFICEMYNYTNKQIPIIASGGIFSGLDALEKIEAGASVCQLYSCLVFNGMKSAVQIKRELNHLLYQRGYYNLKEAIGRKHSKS
# [5] = P. aeruginosa biofilm formation inhibitors, primary screen, strain PAO1, LB-PBS medium, absorbance 600 nm (AID 1176); also: test concentration not given here; conditions: P. aeruginosa PAO1 growth/biofilm, A600, 12 h; higher = more signal
# [6] = S. cerevisiae RM11-1a growth modifiers, primary screen, strain RM11-1a, OD600, basal, 24 h (AID 1177); conditions: OD600, 24 h, higher = more signal, called active from +8 up or from −8 down;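 also: cultures grown under basal conditions with no added stressor; test concentration not given here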
# [7] = E. coli acrAB mutant growth effects, primary screen, E. coli filamentation inducers, strain DRC39, OD650, 24 h (AID 1178); conditions: higher = more signal, called active from +8 up or from −8 down;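 also: growth measured as culture turbidity by optical density at 650 nm; test concentration not given here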
# [8] = E. coli acrAB mutant growth effects, primary screen, E. coli filamentation inducers, strain DRC39, OD650, 48 h (AID 1179);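 also: screen aims at cell division blockers that make cells filament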; conditions: E. coli DRC39 delta-acrAB growth, higher = more signal, called active from +8 up or from −8 down
# [9] = RPMI8226 myeloma cell viability, profiling panel, resazurin fluorescence, basal, 24 h, PK04 Diversity Set (AID 1180); conditions: higher = more signal;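 also: RPMI8826 multiple myeloma cell line at 5000 cells per well; test concentration not given here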
# [10] = target: E3 ubiquitin-protein ligase XIAP (Homo sapiens) (UniProt P98170); experiment: XIAP binders, primary screen, biophysical, small-molecule microarray, fluorescence 635 nm (AID 1181); conditions: small-molecule microarray binding, higher = more signal;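 also: score merges 667 nm emission and signal to noise over triplicate slides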
# Chain of E3 ubiquitin-protein ligase XIAP (Homo sapiens) (P98170 whole entry, looked up): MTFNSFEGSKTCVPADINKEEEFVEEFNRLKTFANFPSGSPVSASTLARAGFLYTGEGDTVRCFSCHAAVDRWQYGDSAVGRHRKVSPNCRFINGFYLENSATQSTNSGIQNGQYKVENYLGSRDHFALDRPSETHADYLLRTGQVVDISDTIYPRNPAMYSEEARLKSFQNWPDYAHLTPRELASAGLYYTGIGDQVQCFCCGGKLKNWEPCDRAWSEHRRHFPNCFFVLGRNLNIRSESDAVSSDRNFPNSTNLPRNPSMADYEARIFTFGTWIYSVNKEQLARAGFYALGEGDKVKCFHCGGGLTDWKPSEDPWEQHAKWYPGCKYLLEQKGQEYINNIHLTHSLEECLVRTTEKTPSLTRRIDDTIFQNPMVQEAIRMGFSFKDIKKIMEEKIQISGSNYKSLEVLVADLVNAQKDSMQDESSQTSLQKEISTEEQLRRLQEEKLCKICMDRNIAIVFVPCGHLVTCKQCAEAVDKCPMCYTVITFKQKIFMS
SMILES,z-score [1],z-score [2],z-score [3],composite z-score [4],z-score [5],z-score [6],z-score [7],z-score [8],z-score [9],composite z-score [10]
O=C1C[C@@](C(=O)NCC(F)(F)F)(c2ccc([N+](=O)[O-])cc2)[C@@H](c2ccc(CO)cc2)N1C1CCCCC1,-0.289,-0.693 (inactive),-0.39 (inactive),-0.356 (inactive),0.416 (inactive),-0.815 (inactive),0.659 (inactive),0.0421 (inactive),-0.12,-0.209
COc1ccc(C(O)C2C=CC3C(=O)N(c4ccccc4)C(=O)C3N2Nc2ccc(C#N)cc2)c2ccccc12 (stereo not given),-1.47,-1.74 (inactive),-0.293 (inactive),0.397 (inactive),1.55 (inactive),-0.993 (inactive),-0.483 (inactive),0.161 (inactive),-0.55,0.39
CC1CC/C=C\[C@H]2OC34C=CCN(c5ccc6ccccc6c5)C(=O)[C@H]3N(C(CO)C(C)C)C(=O)[C@@H]4C2C(=O)O1 (stereo not given in full),-0.452,-0.0979 (inactive),-0.241 (inactive),-2.17 (inactive),-0.332 (inactive),-0.319 (inactive),0.0932 (inactive),0.154 (inactive),-0.315,0.558
COCC(=C=CC[C@H](O)c1ccc(OCCO)cc1)C[C@H](O)COCc1ccccc1,0.993,-1.49 (inactive),1.18 (inactive),-0.95 (inactive),0.33 (inactive),-1.3 (inactive),0.979 (inactive),0.921 (inactive),1.51,-0.0238
CC(C)(C)OC(=O)CC[C@]1(C(=O)N2CCOCC2)N=C(c2ccc(OCCCO)cc2)O[C@H]1c1ccccc1,-0.149,-0.243 (inactive),-1.56 (inactive),-0.127 (inactive),-0.537 (inactive),-0.294 (inactive),0.301 (inactive),0.553 (inactive),0.48,0.0003
O=C1O[C@@H](c2ccccc2)[C@@H](c2ccccc2)N2[C@@H](c3ccc(O)cc3)[C@]3(C(=O)Nc4ccc(C#CCCO)cc43)[C@@H](C(=O)Nc3nc4ccccc4s3)[C@H]12,0.43,0.442 (inactive),0.307 (inactive),-0.292 (inactive),0.513 (inactive),0.948 (inactive),-0.0791 (inactive),0.282 (inactive),0.73,-0.0918
COc1c(C)cc(-c2cc3c(c(-c4ccccc4)n2)[Si](C(C)C)(C(C)C)OC3)cc1C,0.0316,0.256 (inactive),0.416 (inactive),-0.149 (inactive),0.173 (inactive),-0.741 (inactive),0.762 (inactive),0.319 (inactive),0.798,0.205
NC(=O)N1C(=O)C2C(C1=O)C1C=C(CCCO)C2C(c2cccs2)N1Cc1cc2c(cc1Br)OCO2 (stereo not given),0.652,-2.37 (inactive),0.271 (inactive),-1.72 (inactive),-0.259 (inactive),0.0427 (inactive),0.18 (inactive),0.0419 (inactive),0.645,-0.267
CC(C)(C)OC(=O)CC[C@]1(C(=O)NCCN2CCOCC2)N=C(c2ccc(OCCCO)cc2)O[C@H]1c1ccccc1N=[N+]=[N-],-0.0231,-0.893 (inactive),-1.28 (inactive),0.255 (inactive),0.494 (inactive),-0.279 (inactive),0.23 (inactive),-0.635 (inactive),-0.565,-0.16
O=c1cccc(-c2cccc(Cl)c2)o1,-0.381,-8.75 (active),0.149 (inactive),-0.0422 (inactive),-0.377 (inactive),-0.401 (inactive),0.304 (inactive),-0.326 (inactive),-0.4,-0.0052
O=C1c2ccccc2[C@@]2(Cc3ccccc3N(C3CC3)C2=O)[C@H](c2ccc(CO)cc2)N1C1CCCCC1,-0.319,0.979 (inactive),-0.36 (inactive),-4.68 (inactive),0.264 (inactive),1.24 (inactive),0.609 (inactive),0.106 (inactive),-0.546,0.242
CCCCN1CC=CC23O[C@@H]4C=CCOC(=O)[C@@H]4[C@H]2C(=O)N(C(C)CO)[C@@H]3C1=O (stereo not given in full),-0.0023,0.15 (inactive),-0.536 (inactive),-1.49 (inactive),-0.456 (inactive),-0.938 (inactive),-0.338 (inactive),-0.478 (inactive),-0.784,-0.0525
CCCc1cccc(=O)o1,0.866,0.68 (inactive),0.821 (inactive),-0.661 (inactive),0.353 (inactive),-0.243 (inactive),-0.161 (inactive),0.846 (inactive),0.819,-0.0721
COc1cc(CO)cc(I)c1O[C@H]1C=C(C(=O)NCCO)C[C@@H](N(CC2CCCCC2)C(=O)c2ccc(C(F)(F)F)cc2)[C@@H]1O,0.445,-1.02 (inactive),-0.327 (inactive),0.345 (inactive),0.425 (inactive),0.183 (inactive),0.342 (inactive),0.212 (inactive),0.508,0.0859
COc1cc(OC)c(C(O)C2C=CC3C(=O)N(c4ccccc4)C(=O)C3N2Nc2ccc(C#N)cc2)cc1Br (stereo not given),-0.99,-6.31 (inactive),-0.408 (inactive),1.49 (inactive),0.984 (inactive),-0.759 (inactive),-0.628 (inactive),-0.0118 (inactive),-0.758,-0.0181
C=C(/C=C/CNS(=O)(=O)c1ccc(C)cc1)[C@H](O)[C@H]1CCCN1S(=O)(=O)c1ccccc1[N+](=O)[O-],-0.0339,0.587 (inactive),0.113 (inactive),0.858 (inactive),-0.447 (inactive),1.41 (inactive),1.45 (inactive),0.579 (inactive),0.0925,-0.0582
COc1ccc([Si](C)(C)[C@H]2[C@H](CCO)O[C@@]3(C(=O)N(Cc4cccc(N5CCCCC5=O)c4)c4ccccc43)[C@@H]2C)cc1,-4.02,-0.732 (inactive),-7.24 (inactive),-2.94 (inactive),0.969 (inactive),4.44 (inactive),1.83 (inactive),1.26 (inactive),-4.57,-0.031
CCOC(=CC(=O)OC)CC(O)c1cccc(Cl)c1 (stereo not given),0.217,-8.62 (active),-0.0412 (inactive),-1.92 (inactive),0.16 (inactive),-2.91 (inactive),0.121 (inactive),1.08 (inactive),0.404,-0.0091
C=CC[C@]1(C(=O)N(C)C)N=C(c2ccc(OCCCO)cc2)O[C@H]1c1ccccc1N=[N+]=[N-],0.146,0.136 (inactive),-1.54 (inactive),0.25 (inactive),0.286 (inactive),0.446 (inactive),-0.0751 (inactive),-0.179 (inactive),-1.32,0.121
CC(C)(C)OC(=O)CC[C@]1(C(=O)O)N=C(c2ccc(OCCCO)cc2)O[C@H]1c1ccccc1CN=[N+]=[N-],0.706,-0.0245 (inactive),0.444 (inactive),0.209 (inactive),-0.788 (inactive),-0.165 (inactive),0.184 (inactive),1.25 (inactive),0.925,-0.204
CO[C@H]1O[C@H](CO)[C@@H](OC(=O)Nc2ccc(Oc3ccccc3)cc2)[C@H](OC(=O)Nc2ccccc2-c2ccccc2)[C@@H]1OC(=O)Nc1ccccc1-c1ccccc1,0.776,1.01 (inactive),-0.648 (inactive),0.308 (inactive),0.18 (inactive),2.58 (inactive),-0.325 (inactive),-0.0232 (inactive),-0.296,-0.117
CN(C)CCCN1C(=O)[C@@]2(c3ccc([N+](=O)[O-])cc3)CC(=O)N(CC34CC5CC(CC(C5)C3)C4)[C@@H]2c2ccc(CO)cc21,-0.349,0.24 (inactive),-0.752 (inactive),-7.42 (inactive),-0.121 (inactive),0.536 (inactive),0.384 (inactive),0.567 (inactive),-0.959,-0.02
COc1ccc(C(O)C2C=CC3C(=O)N(Cc4ccccc4)C(=O)C3N2n2cnnc2)c2ccccc12 (stereo not given),-1.05,0.373 (inactive),-1.47 (inactive),-0.609 (inactive),-0.722 (inactive),-0.975 (inactive),-0.597 (inactive),-0.706 (inactive),-1.06,0.176
CCOC(=O)[C@H]1C/C=C/C[C@H](C(=O)OCC)C(=O)O[C@H]2[C@@H](OC)O[C@H](CO)[C@@H](OC(=O)Nc3ccc(OC)cc3)[C@@H]2OC1=O,-1.45,-0.0211 (inactive),-2.07 (inactive),0.214 (inactive),0.979 (inactive),0.864 (inactive),0.391 (inactive),1.25 (inactive),-1.08,0.191
CC(=O)n1cc(C(O)C2C=CC3C(=O)N(Cc4ccccc4)C(=O)C3N2n2cnnc2)c2ccccc21 (stereo not given),-0.227,0.319 (inactive),-0.929 (inactive),-0.351 (inactive),-0.514 (inactive),-0.371 (inactive),-1.34 (inactive),-1.4 (inactive),-1.27,0.764
C=CCC(OC(C)=O)[C@@H]1[C@@H](N(Cc2cc3ccccc3o2)C(=O)c2ccc(C)cc2)c2cc(OCCCO)ccc2N1C(=O)Cc1ccc2ccccc2c1 (stereo not given in full),0.85,0.0206 (inactive),-0.589 (inactive),0.507 (inactive),-0.501 (inactive),0.554 (inactive),0.964 (inactive),1.08 (inactive),0.305,0.162
